Compounds with a hit are over-represented: about 12% of the library has one in this group of screens.
NS1 function inh – influenza NS1 inhibition. Potency, µM (series often up to 46.1 µM). hit rate 0.4% among 270,000. AID 2326; calls by dose curve; note: actives are rising curves; nearly all actives have a fitted effect of over 50% in size
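Read-out: OD600 growth recovery of NS1-expressing budding yeast. Cells grown overnight at 30C in -URA glucose medium, washed, resuspended and diluted 1:100 in 2% galactose assay medium, pH 6.0. Same strain lacking NS1 served as positive control.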
Pf growth 48h – inhibits P. falciparum growth in the first generation, 48 h; P. falciparum luciferase growth in erythrocytes, 48 h; Potency, µM (titrated, usually from 28.7 µM), hits mostly inhibitors; hit rate 5.9% among 310,000; AID 504832
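Luciferase-expressing P. falciparum in infected erythrocytes (2% hematocrit, 0.1% parasitemia final) in RPMI 1640/0.5% Albumax were exposed to compound for 48 hours at 37 C, 5% CO2; growth read as luminescence.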
SARS PLpro yeast – blocks SARS-CoV papain-like protease in a yeast assay; Potency, µM (doses to about 32.9 µM), hits mostly activators; hit rate 0.19% among 330,000; S. cerevisiae expressing SARS-CoV PLpro, growth rescue; calls by dose curve; note: nearly all actives have a fitted effect of over 55% in size
Pf growth 96h – P. falciparum growth inhibition at 96 hour, primary screen for plastid delayed-death inhibitors | P. falciparum luciferase reporter growth, 96 h | Potency, µM (top dose mostly 28.7 µM), hits mostly inhibitors | hit rate 6.9% among 320,000
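Erythrocytes infected with luciferase-expressing P. falciparum were dispensed at 2% hematocrit and 0.05% parasitemia (final), then incubated with compounds 96 hours at 37 C in 5% CO2. Luminescence after detection reagent addition reported growth.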
AMA1 RON2 block – disrupts binding of P. falciparum AMA1 to RON2; hit rate 0.2% among 360,000; AID 720542; AlphaScreen AMA1-biotinylated RON2 peptide binding; Potency, µM (highest dose often 58.2 µM), actives largely listed as inhibitors; note: nearly all actives have a fitted effect of over 45% in size
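AMA1 (3D7) with his tag at 25 nM final met compounds first, then biotinylated RON2 peptide at 25 nM; detection used donor plus acceptor beads, 10 µg/mL apiece, read by AlphaScreen after 30 min at room temperature.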
HCV inh – HCV inhibition. Potency, µM (series often up to 41.8 µM), actives largely listed as inhibitors. hit rate 3.4% among 340,000. Huh7.5.1 HCVcc-Cre infection, luciferase reporter, 44 h
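Infectious HCV cell culture screen: compound-treated cells (1,000/well, pre-plated 4 h) are infected with HCVcc-Cre at roughly 0.5 moi and grown 44 h. Infection is quantified by luciferase signal after 15 min substrate incubation at room temperature.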
Numbers stand for hits; [ ] = remark or other dose. Unless noted, calls come from the whole dose curve; as a rule, active = well fitted curve in the direction sought with a large enough effect; inconclusive = small, poorly fitted or top-dose-only effect, or another doubt; inactive = no such curve, though single readings can be large; an effect the other way counts as inactive or inconclusive.

How did CCOc1ccc(Nc2ccc(S(=O)(=O)N3CCN(C)CC3)cc2[N+](=O)[O-])cc1OCC do in these assays?
Pf growth 48h: 12µM; SARS PLpro yeast: inactive; Pf growth 96h: inconclusive; AMA1 RON2 block: inconclusive; HCV inh: inconclusive

How did Cc1cc(NC(=O)Nc2ccccc2Cl)no1 do in these assays?
NS1 function inh: inactive; Pf growth 48h: inactive; SARS PLpro yeast: inactive; Pf growth 96h: inconclusive; AMA1 RON2 block: inactive; HCV inh: inactive

Results for COc1ccccc1NC(=O)CSc1nncs1 ?
SARS PLpro yeast: inactive; AMA1 RON2 block: inactive; HCV inh: inactive

What do the screens show for `CCOc1ccc(N(C)S(=O)(=O)c2ccc(C)c(C(=O)NCc3ccccc3OC)c2)cc1`?
Pf growth 48h: 11.7µM; SARS PLpro yeast: inactive; Pf growth 96h: 9.28µM; AMA1 RON2 block: inactive; HCV inh: inconclusive

What do the screens show for `COc1ccc(CN2C(=O)c3cccnc3C2Nc2cc(Cl)ccc2OC)cc1` (stereo not given)?
NS1 function inh: inactive; Pf growth 48h: 5.22µM; SARS PLpro yeast: inactive; Pf growth 96h: inconclusive; AMA1 RON2 block: inconclusive; HCV inh: inactive

What do the screens show for `Cc1ccc2[nH]c(C(=O)Nc3ccc(F)cc3)cc2c1`?
NS1 function inh: inactive; Pf growth 48h: inactive; SARS PLpro yeast: inactive; Pf growth 96h: 8.28µM; AMA1 RON2 block: inactive; HCV inh: inactive

What do the screens show for `COc1ccc(CNC(=O)c2nccnc2CO)cc1`?
NS1 function inh: inactive; Pf growth 48h: inactive; SARS PLpro yeast: inactive; Pf growth 96h: 8.3µM; AMA1 RON2 block: inactive; HCV inh: inactive

How did CC[C@@]12C(=O)N(c3ccc(OC)cc3)C(=O)N1[C@H](c1cccc(C)c1)[C@@H]1C(=O)N(Cc3ccccc3)C(=O)[C@@H]12 do in these assays?
NS1 function inh: inactive; Pf growth 48h: inconclusive; SARS PLpro yeast: inactive; Pf growth 96h: 13µM; AMA1 RON2 block: inactive; HCV inh: inactive

What do the screens show for `CC(=O)c1cccc(N(C(=O)c2ccccn2)C(C(=O)NC2CCCCC2)c2ccccc2)c1` (stereo not given)?
NS1 function inh: inactive; Pf growth 48h: inactive; SARS PLpro yeast: inactive; Pf growth 96h: 10µM; AMA1 RON2 block: inactive; HCV inh: inactive

How did CCN(CC)C(=S)SC1CCCCN(C(=O)c2ccc(F)cc2)C1=O (stereo not given) do in these assays?
Pf growth 48h: inactive; SARS PLpro yeast: inactive; Pf growth 96h: inactive; AMA1 RON2 block: inactive; HCV inh: inactive

How did C#CCOc1c(Br)cc(/C=N/O)cc1OCC do in these assays?
NS1 function inh: inactive; SARS PLpro yeast: inactive; Pf growth 96h: inactive; AMA1 RON2 block: inactive; HCV inh: 2.2µM

How did Cc1occc1-c1nnc(SCC(=O)N2CCN(c3ccccc3)CC2)n1C do in these assays?
NS1 function inh: inactive; Pf growth 48h: inactive; SARS PLpro yeast: inactive; Pf growth 96h: inconclusive; AMA1 RON2 block: inactive; HCV inh: inactive

What do the screens show for `CCN(c1ccccc1)S(=O)(=O)c1cccc(C(=O)NCC(c2ccc(OC)cc2)N2CCCCC2)c1` (stereo not given)?
AMA1 RON2 block: inactive

How did COc1ccc(CCN(C)C(=O)C(CCSC)NC(=O)c2ccco2)cc1OC (stereo not given) do in these assays?
Pf growth 48h: inactive; SARS PLpro yeast: inactive; Pf growth 96h: inactive; AMA1 RON2 block: inactive; HCV inh: inactive

What do the screens show for `Cc1nc2c(OCc3ccccc3)cccn2c1N(C)C(=O)C1CCCCC1`?
AMA1 RON2 block: inactive

Results for CCC(C)(C)NC(=O)c1ccc(S(=O)(=O)N2CCCCCC2)cc1 ?
Pf growth 48h: inconclusive; SARS PLpro yeast: inactive; Pf growth 96h: inconclusive; AMA1 RON2 block: inactive; HCV inh: inactive

What do the screens show for `CC(C)C[C@]1(c2ccccc2)ON(c2ccccc2C(F)(F)F)C1=O`?
Pf growth 48h: 9.3µM; SARS PLpro yeast: inactive; Pf growth 96h: inconclusive; AMA1 RON2 block: inactive; HCV inh: inactive

Results for COc1ccccc1NS(=O)(=O)c1cc(NC(=O)CN2C(=O)NC3(CCCCC3)C2=O)ccc1C ?
AMA1 RON2 block: inactive; HCV inh: 13µM

Results for COc1ccc(CNc2nc(-c3cccnc3)nn2C(=O)C(C)C)cc1 ?
Pf growth 48h: inconclusive; SARS PLpro yeast: inactive; Pf growth 96h: inactive; AMA1 RON2 block: inactive; HCV inh: inactive

What do the screens show for `CCCOP(=O)(c1ccc(N(C)C)cc1)C(O)c1ccc(N(C)C)cc1` (stereo not given)?
NS1 function inh: inactive; Pf growth 48h: inactive; SARS PLpro yeast: inactive; Pf growth 96h: inactive; AMA1 RON2 block: inactive; HCV inh: inactive

How did CCOc1ccc(C(C)=O)cc1NC(=O)/C=C\C(=O)O do in these assays?
NS1 function inh: inactive; Pf growth 48h: inactive; SARS PLpro yeast: inactive; Pf growth 96h: 10µM; AMA1 RON2 block: inactive; HCV inh: inactive

How did O=C1CCCN1c1ncc(S(=O)(=O)c2ccc([N+](=O)[O-])cc2)s1 do in these assays?
Pf growth 48h: inconclusive; SARS PLpro yeast: inactive; Pf growth 96h: 4.15µM; AMA1 RON2 block: inactive; HCV inh: inconclusive

Results for CC(=O)NCCNc1nc2cc(-c3cnn(CCC(C)C)c3)sc2c(=O)n1C ?
AMA1 RON2 block: inactive

Results for CCn1c(O)c(N=NC(=O)c2ccc(CSc3nncn3C)cc2)c2ccccc21 ?
NS1 function inh: inactive; Pf growth 48h: 10.4µM; SARS PLpro yeast: inactive; Pf growth 96h: 11.7µM; AMA1 RON2 block: inactive; HCV inh: inconclusive

What do the screens show for `CCn1cc(CCCC(=O)NCc2ccc(OC)cc2)c2ccccc21`?
NS1 function inh: inactive; Pf growth 48h: 2.3µM; SARS PLpro yeast: inactive; Pf growth 96h: inactive; AMA1 RON2 block: inactive; HCV inh: inconclusive

How did CC(C)C1Oc2cc3oc(=O)ccc3cc2C1=O (stereo not given) do in these assays?
NS1 function inh: inactive; Pf growth 48h: inactive; SARS PLpro yeast: inactive; Pf growth 96h: inactive; AMA1 RON2 block: inactive; HCV inh: inactive

What do the screens show for `COc1ccc(C2=NOC(C(=O)NCCN3CCOCC3)C2)cc1` (stereo not given)?
NS1 function inh: inactive; Pf growth 48h: inconclusive; SARS PLpro yeast: inactive; Pf growth 96h: inactive; AMA1 RON2 block: inactive; HCV inh: inactive

How did COc1ccc(CCNc2ncnc3c2nnn3Cc2ccccc2)cc1OC do in these assays?
NS1 function inh: inactive; Pf growth 48h: inconclusive; SARS PLpro yeast: inactive; Pf growth 96h: inconclusive; AMA1 RON2 block: inactive; HCV inh: inconclusive

What do the screens show for `CNC(=O)NC(=O)CSc1nc2sccc2c(=O)n1-c1ccccc1`?
NS1 function inh: inactive; Pf growth 48h: inconclusive; SARS PLpro yeast: inactive; Pf growth 96h: inconclusive; AMA1 RON2 block: inactive; HCV inh: inactive

Results for CC(C#N)(NC(=O)CN1CCN(S(=O)(=O)c2ccccc2C#N)CC1)C1CC1 (stereo not given) ?
Pf growth 48h: inactive; SARS PLpro yeast: inactive; Pf growth 96h: inconclusive; AMA1 RON2 block: inactive[11.6 µM]; HCV inh: inactive
